Results on 34 molecules are retold here after PubChem BioAssay (NCATS).

Results filed as inconclusive are left out. A call without a number means that no potency is given here. Active and inactive are the calls of the source. The call rests on the fitted dose curve; in most records, active means well fitted inhibition curve with a large enough effect; inconclusive means small, poorly fitted or top-dose-only effect; inactive means flat fitted curve, though single readings scatter.
Potency means the concentration at half of the fitted maximal effect.

For the assay, the system named is Zika virus NS2B-NS3 protease. Put plainly: Primary screen GU AMC qHTS for Zika virus inhibitors (AID 1347154). Further: nearly all actives have a fitted effect of over 70% in size. The following applies: Zika NS2B-NS3 unlinked protease, AMC fluorogenic substrate; series mostly up to 54.1 µM. The method in brief: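 Unlinked Zika NS2B hydrophilic domain–NS3 protease complex at 25 nM in 10 mM Tris-HCl pH 8.0, 0.01% Tween 20, with an AMC peptide substrate. Fluorescence change (340/450 nm) over 15 min at room temperature, normalized to controls, fitted to 4-parameter Hill.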
For the molecule `C1CCC(NC2CCCCC2)CC1`, the Potency entry is “inactive”.
As for `CC1(C)CC/C(=C/c2ccc(Cl)cc2)C1(O)Cn1cncn1` (centres undefined), the entry is “inactive”; as for `CC(=CCCC1=CCC(C2=CC(=O)OC2O)OC1O)CCC1=C(C)CCCC1(C)C` (centres undefined), “inactive”; as for `c1cc2ccc3cccc4ccc(c1)c2c34`, 17.3 µM (active).
As for `COc1ccc(CC2NCCc3cc(OC)c(OC)cc32)cc1OC` (centres undefined), the entry is “inactive”; as for `Nc1ccc(Cl)cc1N`, “inactive”; as for `C#C[C@]1(O)C=C[C@@H]2[C@@H]3CCC4=CC(=O)CC[C@@H]4[C@H]3CC[C@@]21CC`, “inactive”.
As for `C[C@](O)(COc1ccc(C#N)cc1)C(=O)Nc1ccc(C#N)c(C(F)(F)F)c1`, the entry is “inactive”; as for `Cc1cc(O)ccc1Cl`, “inactive”.
Turning to `Clc1ccccc1C(c1ccccc1)(c1ccccc1)n1cccn1`, the Potency entry was “inactive”.
For `C[C@@H]1CC[C@H]2[C@@H](C)C(=O)O[C@@H]3O[C@@]4(C)CC[C@H]1[C@]32OO4`, the Potency entry was “inactive”.
As for `CC(C)NCC(O)c1ccc([N+](=O)[O-])cc1` (centres undefined), the entry is “inactive”; as for `C=CC(=O)NCNC(=O)C=C`, “inactive”.
As for `O=C(Nc1ccccc1-c1ccc(Cl)cc1)c1cccnc1Cl`, the entry is “inactive”; as for `O=[N+]([O-])c1ccc([As](=O)(O)O)cc1`, “inactive”; as for `C[C@@H]1[C@H](O)[C@@H](C)C=CC=CCCC=CC=CC=CC=C[C@H](O[C@H]2O[C@@H](C)[C@H](O)[C@@H](N)[C@@H]2O)CC2O[C@](O)(C[C@@H](O)[C@H](O)CC[C@@H](O)C[C@@H](O)C[C@@H](O)CC(=O)O[C@H]1C)C[C@H](O)[C@H]2C(=O)O`, “inactive”.
As for `CC(=O)OCC1=C(C(=O)O)N2C(=O)[C@@H](N)[C@@H]2SC1`, the entry is “inactive”.
Turning to `NC1=NC(=O)N2CC12` (centres undefined), the Potency result is “inactive”.
For the molecule `C1=C2CCCN[C@H]2[C@@H]2C[C@H]1[C@@H]1CCCCN1C2`, the Potency entry was “inactive”.
As for `COc1nn(CSP(=S)(OC)OC)c(=O)s1`, the entry is “inactive”; as for `C=C1C[C@H]2[C@H]3CCC(=O)[C@@]3(C)CC[C@@H]2[C@@]2(C)C=CC(=O)C=C12`, “inactive”.
As for `C=C[C@@H]1CN2CCC1C[C@@H]2[C@@H](O)c1ccnc2ccccc12` (some centres undefined), the entry is “inactive”; as for `CC(C)(C)[C@]1(O)C[C@@H]2OC(=O)C[C@@]23C(=O)O[C@@H]2OC(=O)[C@H](O)C213` (some centres undefined), “inactive”; as for `COC[C@H]1OC(=O)c2coc3c2[C@@]1(C)C1=C(C3=O)[C@@H]2CC[C@H](O)[C@@]2(C)C[C@@H]1OC(C)=O`, “inactive”.
As for `Nc1ccc(Cl)cc1`, the entry is “inactive”; as for `O=C(O)C(Cl)Cl`, “inactive”.
On to `ClC1=C(Cl)[C@]2(Cl)[C@@H]3[C@@H]4C[C@@H]([C@H]5O[C@@H]45)[C@@H]3[C@@]1(Cl)C2(Cl)Cl`, for which the Potency result was “inactive”.
Regarding `CCOC(=O)c1c(C(C#N)=CN)c2ccc(Cl)c(Cl)c2n1C`, the Potency result is “inactive”.
As for `COC(=O)c1cncn1C(C)c1ccccc1` (centres undefined), the entry is “inactive”; as for `C=C[C@@H]1CN2CCC1C[C@H]2[C@H](O)c1ccnc2ccccc12` (some centres undefined), “inactive”.
As for `CC(C)[C@H]1C(=O)N[C@H](CO)Cc2c[nH]c3cccc(c23)N1C`, the entry is “inactive”; as for `Oc1ccc2c3c1O[C@H]1[C@@H](O)C=C[C@H]4[C@@H](C2)NCC[C@@]341`, “inactive”; as for `CCC1(CCC(C)C)C(=O)NC(=O)NC1=O`, “inactive”.
As for `CCCCC(CC)COC(=O)c1ccccc1C(=O)OCC(CC)CCCC` (centres undefined), the entry is “inactive”.
